The list is not random: actives were taken first. Their share in the collection is about 21%.
HCV inhibitor = qHTS Assay for Inhibitors of Hepatitis C Virus (HCV). Huh7.5.1 HCVcc-Cre infection, luciferase reporter, 44 h. Potency, µM (doses to about 41.8 µM), hits mostly inhibitors. 340,000 compounds, 3.4% hits. AID 651820, 2012
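HCVcc-Cre virus at an moi near 0.5 was added right after compound to cells cultured 4 h from seeding (1,000 cells/well). Luciferase activity was determined 44 h later, 15 min after substrate addition at RT.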
Cycloheximide cs = Cycloheximide Counterscreen for Small Molecule Inhibitors of Shiga Toxin; cell reporter, cycloheximide protein synthesis inhibition counterscreen; max response, %; 300,000 compounds, 12% hits; AID 2314, 2010; in the data active means max response mostly above about 13%, no sharp cut-off; inactive means mostly below about 14%; further: read at 38.3 µM for the half of the compounds with a filed dose
AMA1-RON2 inh = qHTS for Inhibitors of AMA1-RON; Towards Development of Antimalarial Drug Lead: Primary Screen | Plasmodium falciparum AMA1 (3D7) - RON2 peptide interaction | AlphaScreen AMA1-biotinylated RON2 peptide binding | Potency, µM (top dose mostly 58.2 µM), usual class: inhibitors | 360,000 compounds, 0.2% hits | AID 720542, 2013; further: nearly all actives have a fitted effect of over 45% in size
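AMA1 (3D7) with his tag at 25 nM final met compounds first, then biotinylated RON2 peptide at 25 nM; detection used donor plus acceptor beads, 10 µg/mL apiece, read by AlphaScreen after 30 min at room temperature.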
Pf growth 96h = Primary qHTS for delayed death inhibitors of the malarial parasite plastid, 96 hour incubation; P. falciparum luciferase reporter growth, 96 h; Potency, µM (series often up to 28.7 µM), most hits filed as inhibitors; 320,000 compounds, 6.9% hits
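P. falciparum expressing integrated firefly luciferase, in erythrocytes at 2% hematocrit, 0.05% parasitemia, incubated with compounds 96 h at 37 C, 5% CO2. Growth inhibition read as loss of luminescence; two-generation exposure targets delayed-death apicoplast inhibitors.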
Pf growth 48h = Primary qHTS for delayed death inhibitors of the malarial parasite plastid, 48 hour incubation. 310,000 compounds, 5.9% hits. P. falciparum luciferase growth in erythrocytes, 48 h. Potency, µM (highest dose often 28.7 µM), usual class: inhibitors. AID 504832, 2011
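Erythrocytes infected with P. falciparum carrying an integrated firefly luciferase reporter (2% hematocrit, 0.1% parasitemia final) were exposed to compounds in RPMI 1640 with 0.5% Albumax at 37 C, 5% CO2. Growth inhibition was scored as reduced luminescence.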
Shiga toxin inh = A qHTS for Small Molecule Inhibitors of Shiga Toxin. AID 2315, 2010. Vero cells, Shiga toxin protein synthesis inhibition reporter. inhibition, % at 38.7 µM. 290,000 compounds, 9.2% hits; in the data active means inhibition mostly above about 28%, no sharp cut-off; inactive means mostly below about 43%
A number is an active result; n = inactive; u = inconclusive; x = not tested or not shown; ! = a repeat was not active; [ ] = dose if it differs, or a comment. Unless noted, the call rests on the fitted dose curve; in most records, active means well fitted curve in the direction sought with a large enough effect; inconclusive means small, poorly fitted or top-dose-only effect, or another doubt; inactive means no such curve, though single readings can be large; an effect the other way counts as inactive or inconclusive.

SMILES	HCV inhibitor	Cycloheximide cs	AMA1-RON2 inh	Pf growth 96h	Pf growth 48h	Shiga toxin inh
CS(=O)(=O)N1N=C(c2ccco2)CC1c1ccc(Br)cc1 (stereo not drawn)	n	20.9	n	n	n	n
CCOC(=O)C1(C)CCCN1C(=O)c1ccc(C(F)(F)F)nc1C (stereo not drawn)	x	x	n	x	x	x
c1cc2c(cc1-c1cnc3n1CCC3)OCCO2	10µM	n	n	x	n	87
COc1ccc(NC(=O)CN2CCN(C3c4ccccc4-c4ccccc43)CC2)c(OC)c1	u	n	n	n	u	n
CCOC(=O)CSc1nnc(NC(=O)c2ccco2)s1	n	n	n	n	u	n
COc1ccc(OC)c(CNc2ccc3c(c2)nc(C)n3C)c1	n	9.4	n	u	n	n
Cc1cccc(C(=O)O/N=C(\N)c2ccccn2)c1	n	n	n	u	n	n
CC1CCc2c(sc(NC(=O)c3ccccc3C(=O)O)c2C#N)C1 (stereo not drawn)	n	n	n	n	n	n
CSCCC(NC(=O)c1ccco1)C(=O)N1CC(C)OC(C)C1 (stereo not drawn)	n	x	n	n	n	x
CC1CCCN(C(=O)c2cc3c(=O)n4ccccc4nc3s2)C1 (stereo not drawn)	n	34	n	n	n	78
O=C(CN1CC(=O)Nc2ccccc21)Nc1ccc(F)c(F)c1	n	30	n	u	n	75
O=C(O)c1ccc(-c2sc(Nc3ccccc3)n[n+]2-c2ccc(F)cc2)cc1	n	n	n	n	n	n
N=c1oc2ccc(Cl)cc2cc1C(=O)Nc1ccc(F)cc1	n	23.7	n	n	n	43.7
O=C(COc1ccc(CO)cc1)Nc1ccc(F)cc1	n	16	n	n	n	n
COc1ccc(Cl)cc1Nc1nnc(-c2ccncc2)s1	n	n	n	n	n[0.00184 µM]	n
O=C(Nc1ccc(CN2CCOCC2)cc1)c1ccc(-c2cc(Cl)ccc2Cl)o1	u	n	n	u	1.9µM	n
Cc1cccc(NC(=O)CSCC(=O)Nc2sccc2C#N)c1	n	x	n	n	u	x
COc1ccc(-c2sc3ccc(OC)cc3c2C#Cc2cncn2C)cc1	2.8µM	x	n	x	x	x
COc1ccc2nc(/C=N/NC(=O)[C@@H]3CCCN3C(=O)OC(C)(C)C)ccc2c1	n	46	n	n	n	76
CCCn1c(NC(=O)c2cccc(C)c2C)nc2ccccc21	11µM	n	n	8.3µM	x	n
C=Cc1c(C)c2cc3nc(cc4[nH]c(cc5nc(cc1[nH]2)C(C)=C5CCC(=O)O)c(CCC(=O)OC)c4C)[C@@]1(C)C3=CC=C(C(=O)OC)[C@H]1C(=O)OC (tested in a mixture with another compound)	x	x	x	3.4µM	3.8µM	x
Cc1[nH]nc2c1C(c1cccnc1)N(c1ccc(Br)cc1)C2=O (stereo not drawn)	n	n	n	u	n	n
O=C(Nc1ccccc1Cl)C1CCCN(S(=O)(=O)c2cccc3cccnc23)C1 (stereo not drawn)	n	n	n	n	u	n
COc1ccccc1C1C2=C(N=C3SCC(=O)N31)c1ccccc1CC2 (stereo not drawn)	n	n	n	u	u	n
Cc1ccc2oc(=O)c(/C=C(\O)c3ccco3)nc2c1	n	17.4	n	u	u	n
SMILES	HCV inhibitor	Cycloheximide cs	AMA1-RON2 inh	Pf growth 96h	Pf growth 48h	Shiga toxin inh
Cc1nc2nc(-c3ccc(F)cc3)cn2nc1C	n	32	n	n	n	n
COc1ccc(CC(=O)Nc2cc(S(=O)(=O)Nc3ccc(OC)cc3)ccc2OC)cc1	13µM	x	n	x	x	x
COc1cc(-c2nnc(SCc3ccccc3Cl)o2)cc(OC)c1OC	u	n	n	n	u	n
O=C(N/N=C/C1C(c2ccccc2)C1(Cl)Cl)c1cccc(Cl)c1 (stereo not drawn)	n	40	n	n	n	49
CCOCCCNC(=O)C1CCN(Cc2ccc(OCc3ccccc3)c(OC)c2)CC1	n	17.9	n	u	n	n
CN(CC(=O)NCc1ccc(Cl)cc1)S(=O)(=O)c1cccc2nsnc12	n	n	n	u	n	n

Bioassay records: PubChem BioAssay, National Center for Advancing Translational Sciences (NCATS)
